Molecules are shown by their SMILES. About 83,000 compounds went through this panel and 20% of them were active in at least one assay; those are over-represented in the sample as a whole.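 Testing used 96-well plates and a 48-hour single-concentration exposure. Example: -40 means 40% of the starting cells died.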 Values without a mark were called inactive. Active and inactive are the calls of the source.

The test system of the assay is SK-MEL-2 melanoma. As to the kind of experiment: NCI-60 one-dose screen, 48 h (100 = growth as untreated, 0 = no growth, -100 = all killed). The following applies: 10 µM unless noted. On the procedure:
Growth inhibition of the SK-MEL-2 human tumor cell line is measured as a screen for anti-cancer activity. Cells are grown in 96 well plates and exposed to the test compound for 48 hours. Compounds are tested at a single concentration, which is 10^-5 M for most compounds. The reported endpoint is percent growth (GI% or GIPRCNT), where numbers from 0 - 100% represent growth inhibition, and numbers from -100% - 0 represent cell death. For example, a value of 40 represents 60% growth inhibition. A value of 0 means no net growth occurred over the course of the experiment. A value of -40 indicates 40% of cells at the beginning of the experiment died by the end of the experiment. A value of -100 means all cells are dead at the end of the experiment.
NCI-60 Human Tumor Cell Lines Screen was performed using the standard one-dose NCI protocol, which is described in more detail at https://dtp.cancer.gov/discovery_development/nci-60/default.htm.
Compounds with GIPRCNT values below 10 were considered active. Activity score was based on GIPRCNT using the following formula: […]
Score is 0 for GIPRCNT values of 100 or above, 50 for GIPRCNT values of 0, and 100 for GIPRCNT values of -100.
As for `O=C(Cc1ccccc1)NC(c1ccc(Cl)cc1)c1c(O)ccc2ccccc12` (stereo not given), the growth was -3.92% (active).
Then `O=C(c1nc2ccccc2[nH]1)C1[C@@H](c2cccc(O)c2)C2CC3CCCCC3N2[C@@]12C(=O)Nc1cc(Cl)ccc12` (stereo not given in full), with 60.2%.
Then `CS(=O)(=O)Nc1ccc(C(=O)NC(C(=O)NO)c2ccc(-c3cccc(F)c3)cc2)cc1` (stereo not given), with 73.6%.
The figure for `c1ccc(CNc2nc(Nc3ccccc3)nc3ccccc23)cc1` is 21.8%; for `COc1cc2nc(-c3cccc4cccnc34)nc(NC3CCN(Cc4ccccc4)CC3)c2cc1OC` it is -77.8% (active); for `O=C(NC1CCN(Cc2ccccc2)CC1)c1cc2nc(-c3ccc(Cl)s3)cc(C(F)(F)F)n2n1` it is -62.8% (active).
Take `CN1C(=O)N(C)C2C1NN=c1s/c(=C\c3c[nH]c4ccccc34)c(=O)n12` (stereo not given): the growth is 52.5%.
The figure for `O=c1c(-c2nc3ccccc3[nH]2)cc2ccccc2n1Cc1cn(Cc2ccccc2Cl)nn1` is 94.1%; for `O=c1oc2ccc(F)cc2c(=O)n1-c1ccc(F)cc1F` it is -11.8% (active).
Then `CCCCC(O)(c1ccc(Cl)cc1)C(CN1CCOCC1)c1ccc(Cl)cc1` (stereo not given), with 50.1%.
Consider `O=C(Nc1ccsc1C(=O)NC1CCCCC1)c1ccc(F)cc1`, for which the growth is 121%.
For the molecule `CC(C)c1ccc(S(=O)(=O)NC(=O)NC2CCCC2)cc1`, the growth was 110%.
Then `N#Cc1c(N)nc2c(c1N)C(c1ccc(F)cc1)c1ccc(N)cc1O2` (stereo not given), with 112%; and `CC(=O)SC1CC(=O)C=C2CCC3C4CCC(=O)OC4(C)CCC3C21C` (stereo not given), with 106%.
The figure for `O=c1cc(-c2ccccc2)oc2cc(OCc3cn(Cc4ccc(F)cc4)nn3)cc(OCc3cn(Cc4ccc(F)cc4)nn3)c12` is 48.8%; for `CCCCN1CCN(c2ccc3nc(-c4ccc5nc(-c6ccc(OCC)cc6)[nH]c5c4)[nH]c3c2)CC1` it is 86.6%.
In the case of `CCOC(=O)c1sc(-c2ccc(OS(=O)(=O)c3ccccc3[N+](=O)[O-])c(C=O)c2)nc1C`, the growth was 86.6%.
Turning to `O=C(CCc1nnc2sc(-c3ccc(Cl)cc3Cl)nn12)c1nc2ncccc2[nH]1`, the growth is -11.5% (active).
The figure for `O=C(Nc1ccc(Cl)cc1)N1CCN(c2ccc3nncn3n2)CC1` is 22%.
The figure for `Fc1cccc(COc2ccc(Nc3ncnc4onc(-c5ccccc5)c34)cc2)c1` is 35.9%; for `Cc1ccc(C)c(-c2csc(Nc3ccc(C)c(C)c3)n2)c1` it is 31.6%; for `O=C(/C=C/c1ccccc1)c1ccc(Nc2nc(NCCO)nc(Nc3ccc(Cl)cc3)n2)cc1` it is 95.4%.
For `CC(=Nc1ccccc1)C1=C(O)C(Cc2ccc(F)cc2)NC1=O` (stereo not given), the growth is 17.6%.
With `COC(=O)c1cc2c(n1Cc1ccccc1)-c1oncc1CCC2`, the growth was 47.7%.
In the case of `CCOC(=O)C(CC(=O)O)=C(C(=O)OCC)C(=O)OCC`, the growth is 128%.
`O=CCCCC(O)C=O` (stereo not given): the growth is 105%.
Then `CN(C)c1ccc(N=Cc2ccc(N3CCOCC3)cc2)cc1`, with 67.2%; and `CSc1nc2c(c(=O)n1C)N=C1c3ccccc3C(=O)C1C(c1ccccc1)N2` (stereo not given), with 66.2%; and `Nc1nc(Nc2cccc(F)c2)nc2ccccc12`, with 50.6%.
Then `COc1ccc(-c2nnc(COc3ccc(C(=O)/C=C/c4ccco4)cc3)o2)cc1`, with 132%; and `COc1ccc(/C=C/C(=O)c2c(C)nc3ccccc3c2/C=C/c2ccccc2)cc1O`, with 66.8%.
The figure for `COc1ccc(C2NCCc3c2[nH]c2ccccc32)cc1CN1CCN(c2ccc(F)cc2)CC1` (stereo not given) is 64.1%; for `CCOC(=O)c1cc2c(n1Cc1cc(OC)cc(OC)c1)-c1oncc1CCC2` it is 41.8%; for `O=c1oc2ccc(Br)cc2c(=O)n1-c1ccc(Br)cc1F` it is -18% (active).
Take `COc1ccc(OC)c(NC(=O)/C(C#N)=C/c2ccco2)c1`: the growth is 87.1%.
The figure for `Cc1nc2ccccc2c(/C=C/c2ccc(F)cc2)c1C(N)=O` is 105%.
The figure for `O=c1oc2ccc(-c3ccc(F)cc3F)cc2c(=O)n1-c1ccc(Cl)c(C(F)(F)F)c1` is -18.1% (active).
As to `O=c1oc2ccc(-c3ccc(F)cc3F)cc2c(=O)n1-c1cccc(C(F)(F)F)c1`, the growth is -15.9% (active).
Take `COc1cc(/C=C2\Oc3cc(OCCCN4CCCC4)ccc3C2=O)cc(OC)c1`: the growth is 108%.
`O=C(Nc1nc2c(s1)CCc1c-2c(Br)n(Cc2ccccc2)c1Br)c1ccccc1`: the growth was 89.4%.

Source of the values: PubChem BioAssay (NCI).
